From PubChem BioAssay (NCATS)
Records with an inconclusive call do not appear. The source made the active and inactive calls. The call rests on the fitted dose curve; in most records, active means well fitted cell-killing curve with a large enough effect; inconclusive means small, poorly fitted or top-dose-only effect; inactive means flat fitted curve, though single readings scatter.

Assay: Cell Viability - LYMP2-008 (AID 980);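 further: cells exposed to compound for 24 h at 37 °C; nearly all actives have a fitted effect of over 60% in size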
Conditions: LYMP2-008 lymphoblastoid cell viability, qHTS; series mostly up to 92.2 µM
Source text: NIH Chemical Genomics Center [NCGC]
NIH Molecular Libraries Screening Centers Network [MLSCN]
National Institutes of Environmental Health Sciences [NIEHS]
National Toxicology Program [NTP]
We have developed a 1536-well cell-based assay for quantitative high throughput screening (qHTS) against a number of cell lines to determine in vitro cytotoxicity of small molecules. This particular assay uses a human lymphoblastoid cell line (LYMP2-008) purchased from Coriell Institute for Medical Research.
NCGC Assay Protocol Summary:
The CellTiter-Glo luminescent cell viability assay (Promega) is a homogeneous method to measure the number of viable cells in culture. The end point readout of this assay is based on quantitation of intracellular ATP, an indicator of metabolic activity, using the luciferase reaction. Luciferase catalyzes the oxidation of beetle Luciferin to oxyluciferin and light in the presence of ATP. The luminescent signal is proportional to amount of ATP present.
Using the CellTiter-Glo luminescent cell viability assay, the amount of cellular ATP was measured in the lymphoblastoid cell line with complete culture medium following compound treatment for 24 hours. The assay was performed in opaque white Kalypsys 1536-well plates. In the screen, tetraoctylammonium bromide was used as positive control. Library compounds were measured for their ability to cause acute toxicity in the cell line, as reflected by a decrease in intracellular ATP levels, in a concentration-dependent manner. […] AC50 values were determined from concentration-response data modeled with the standard Hill equation.
qHTS protocol for CellTiter Glo lymphoblastoid cellular assay
[Step] [Parameter] [Value] [Description]
1. Reagent; 5 uL; 2500 lymphoblastoid cells/well
2. Time; 5 hr; 37 C incubation
4. Controls; 23 nL; Tetraoctylammonium bromide 6.4pM to 92 uM
5. Time; 24 hr; 37 C incubation
6. Reagent; 5 uL; CellTiter Glo reagent
7. Time; 30 min; Room Temperature
8. Detection; Luminescence; Viewlux plate reader
Keywords: cell viability, cytotoxicity, lymphoblastoid cell line, luminescence, NTPHTS, NTPHTS_NCGC, NIEHS, DSSTox, MLSMR, MLSCN, NIH Roadmap, qHTS, NCGC

Row | Structure (SMILES) | outcome
1 | CC(C)(c1ccc(OCC2CO2)cc1)c1ccc(OCC2CO2)cc1 (stereo not drawn) | inactive
2 | Oc1c(Cl)c(Cl)c(Cl)c(Cl)c1Cl | inactive
3 | O=Cc1ccccc1 | inactive
4 | CCOc1cc(C=O)ccc1O | inactive
5 | Oc1ccccc1Cl | inactive
6 | CC(C)COC(=O)c1ccccc1C(=O)OCC(C)C | inactive
7 | CC(=O)/C=C/c1ccccc1 | inactive
8 | CCOC(=O)c1ccccc1N | inactive
9 | c1ccc2c(c1)-c1cccc3cccc-2c13 | inactive
10 | Cc1ccccc1O | inactive
11 | c1ccc(Nc2ccc3ccccc3c2)cc1 | inactive
12 | COC1=CC(=O)OC(CCc2ccc3c(c2)OCO3)C1 (stereo not drawn) | inactive
13 | COC(=O)c1ccccc1C(=O)OC | inactive
